Source: PubChem BioAssay
This is a sample that favours compounds with a hit; in the whole collection about 2.2% have one here.
RTF Ca sens inh = cardiac RTF calcium desensitization | IANBD-labeled cardiac RTF, Ca2+ fluorescence | inhibition, % at 7.15 µM | 340,000 tested, 0.12% active | AID 493244;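 active means inhibition above the mean inhibition of all tested compounds plus 3 SD, cut at about 17% in these data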;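 further: assay run at fixed EC70 calcium of 1.6 mM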
CRFBP-R2 block = blocks CRF-induced signaling of the CRF-BP/CRF-R2 complex; 350,000 tested, 0.59% active; HEK293 CRF-R2/CRF-BP, CRF-induced calcium fluorescence; inhibition, % at 11.8 µM;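 active means inhibition of the ligand-induced calcium signal above about 50% at the single tested concentration, limit read from the data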
CRFR2-BP ag = CRF-BP/CRF-R2 complex agonism; HEK293 CRF-R2/CRF-BP, calcium dye fluorescence (FLIPR); percent of saturating CRF peptide response; activation, % at 13.2 µM; 350,000 tested, 0.46% active;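 active means activation of at least 50%, plus an integration ratio under a set limit after plate pattern correction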;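 further: plate controls were neutral control wells without compound for no effect and CRF at EC100 for full effect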
Myeloid diff 2 = myeloid differentiation induction; 360,000 tested, 1% active; ER-HoxA9 myeloid progenitors, lysozyme-GFP differentiation, flow cytometry; AID 624256; calls only at 10 µM;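 active means normalized GFP-positive differentiation at or above the plate's own cutoff, the solvent-only control mean plus 3 SD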;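 further: cells exposed to compound for four days before flow analysis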
RTF Ca sens act = increases calcium sensitivity of human cardiac regulated thin filaments | AID 493008 | activation, % at 7.2 µM | 340,000 tested, 0.24% active | IANBD-labeled TnC RTF fluorescence at EC20 calcium; 0% EC20 calcium, 100% full calcium;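 active means activation above the mean over all tested compounds plus 3 SD, cut at about 30% in these data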;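 further: rise in fluorescence read as greater calcium sensitivity of cardiac thin filaments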
An asterisk follows results filed as active; i = inactive; ? = inconclusive; / = no result given; + = active, no number.

SMILES	RTF Ca sens inh	CRFBP-R2 block	CRFR2-BP ag	Myeloid diff 2	RTF Ca sens act
CCCCc1ccc(NC(=S)N2CCCC(C)C2)cc1 (stereo not drawn)	-5.4	6.3	-1.7	i	-3.5
COC(C(=O)Nc1ccc(F)c(F)c1)c1ccccc1 (stereo not drawn)	2.5	-15.4	1.2	i	-2.4
Cc1c(-n2cc(C(=O)c3cc(F)ccc3O)cc(C#N)c2=O)c(=O)n(-c2ccccc2)n1C	-7.9	-10.1	51.1*	i	0.9
CC1(C)CC(N2CCN(CCO)CC2)=CC(=S)N1	-2.7	1.8	-1.7	+	-5.5
Cc1ccc(Cn2c(NCCc3ccccc3)nc3c2c(=O)n(C)c(=O)n3C)cc1	-4.2	-0.5	-1.9	+	-2.1
CCOC(=O)CCC(=O)O[C@H]1[C@H](O[C@@H]2[C@@H](C)[C@H](O[C@H]3C[C@@](C)(OC)[C@@H](O)[C@H](C)O3)[C@@H](C)C(=O)O[C@H](CC)[C@@](C)(O)[C@H](O)[C@@H](C)C(=O)[C@H](C)C[C@@]2(C)O)O[C@H](C)C[C@@H]1N(C)C	2.9	11.9	-2.5	+	6.5
COc1cc(C(=O)NNC(=O)COc2ccccc2Cl)ccc1OCC(=O)N1CCOCC1	-2.1	2.7	-1.0	i	-0.9
O=C(Nc1ccc(Br)cc1Cl)c1ccc2c(=O)n3c(nc2c1)CCC3	-3.2	-2.8	101.1*	i	-6.3
Cc1noc(NS(=O)(=O)c2ccc(NC(=O)CS(=O)(=O)c3ccccc3)cc2)c1C	-3.7	59.7*	-5.2	i	-0.1
S=C(NC1CCCCC1)N1CCOCCOCCN(C(=S)NC2CCCCC2)CCOCCOCC1	/	115.1*	2.7	i	/
Oc1sc(C=Nc2ccccc2)c2ccccc12	-110.9	-227.7	123.4*	i	75.3*
Cn1c(=O)c(NC2CCCCC2)c2c3c(cccc31)C(=O)c1ccccc1-2	i	-329.9	380.1	+	369.3*
Nc1cccc2c1C(=O)N(CCOc1ccc(F)cc1)C2=O	6.9	-4.8	4.8	i	2.9
CN(C)c1ccc(CNC(=O)C2CCN(S(=O)(=O)c3ccc4c(c3)CCCC(=O)N4)CC2)cc1	-3.0	7.5	-0.1	+	0.7
O=C(c1ccc(CSc2nc3ccncc3[nH]2)cc1)N1CCN(c2cccc(Cl)c2)CC1	-4.1	-26.7	4.4	+	-0.1
CCOC(=O)c1cccc(Nc2nc(-c3cccnc3)nc3ccccc23)c1	2.1	-1.6	-1.0	+	-1.3
COc1ccccc1CNC(=O)COC(=O)c1ccc(C)c(S(=O)(=O)N2CCCCC2)c1	0.8	17.3	0.6	i	-1.2
CCOc1ccc(NS(=O)(=O)c2ccc(OCC)c3ncccc23)cc1	-4.1	-20.7	-1.2	+	-1.9
CCNC(=O)C1(C)CCN(C(=O)c2c(-c3ccccc3)noc2C)C1 (stereo not drawn)	/	/	/	i	/
Cc1nn(Cc2ccccc2Cl)c(C)c1NC(=O)c1nc2ncccn2n1	-14.3	57.9*	1.8	i	-6.3
O=C(NCCCc1ccccc1)c1ccc(-n2cncn2)c([N+](=O)[O-])c1	3.9	6.6	-0.3	i	-1.1
O=C(N/N=C\c1c(O)ccc2ccccc12)c1ccc(O)cc1	4.4	-2.7	3.5	?	3.3
O=C(CN1CCN(c2ccccn2)CC1)Nc1ccccc1Br	4.0	-2.0	-1.0	i	-6.8
CCN(CC)c1ccc2c(-c3ccc(S(=O)(=O)O)cc3S(=O)(=O)[O-])c3ccc(=[N+](CC)CC)cc-3oc2c1	-335.7	-32.6	55.2*	i	247.7*
N#C/C(=C\c1coc2ccc(O)cc2c1=O)C(=O)Nc1nc2ccccc2s1	i	-184.8	235.4*	i	313.1*
SMILES	RTF Ca sens inh	CRFBP-R2 block	CRFR2-BP ag	Myeloid diff 2	RTF Ca sens act
COc1ccc(CNC(=O)N2CCN(c3cccc(Cl)c3)CC2)cc1OC	-2.4	7.7	-1.8	i	-5.7
Cc1ccc(S(=O)(=O)N2CCN(CC(=O)Nc3ccc(N4CCOCC4)cc3)CC2)cc1C	2.0	-10.4	-1.1	i	-5.8
Cc1cccc(C(=O)Oc2ccc(/C=N/NC(=O)c3ccc(O)cc3)cc2)c1	-5.2	105.3*	2.9	i	-3.6
CC(C)c1nc(CNC(=O)c2cc(COc3c(F)cccc3F)on2)cs1	-19.2	2.7	0.9	i	-3.9
COc1ccc(C(=O)NC(=S)NNC(=O)c2ccc(C)cc2)cc1	-3.4	-68.8	132.2*	i	6.8
O=C(CN1C(=O)NC2(CCCC2)C1=O)c1ccc(Cl)s1	-1.8	54.2*	-1.7	i	-5.4
N/C(=N/OC(=O)c1ccc(Cl)cc1)c1ncc([N+](=O)[O-])s1	/	-4.5	3.1	+	/
N#Cc1cc(C(=O)c2cc(F)ccc2O)cn(-c2nccs2)c1=O	-74.8	-416.0	341.4*	+	53.9*
Nc1cccc2c(O)cccc12	-2.2	-6.7	-0.3	+	-0.5
COc1ccc(C(=O)OCC(=O)N(C)C2CCS(=O)(=O)C2)cc1Br (stereo not drawn)	-4.7	-1.9	-0.1	i	-0.4
O=C(NC(=S)Nc1cccnc1)c1cccc(Br)c1	3.4	-4.3	-1.2	i	-4.2
N#C/C(=C/c1ccc(N2CCCCCC2)o1)c1cccc(F)c1	-35.2	8.8	2.1	i	25.6
COc1ccc(CNc2oc(COc3ccccc3)nc2C#N)cc1	-6.4	51.8*	-5.5	i	18.1
O=C(COC(=O)CSc1cc(Cl)ccc1Cl)NCc1ccc2c(c1)OCO2	0.1	-102.5	52.1*	i	-1.9
COc1ccc(CCNC(=O)c2cccn2C)cc1	-8.3	54.8*	-0.8	i	0.9
CCOc1cc(/C=C/C(=O)c2ccc3c(c2)OCCO3)ccc1OCC(=O)N(C)C	1.2	11.1	-0.8	+	-0.2
C[C@H]1CN([C@@H](C)CO)S(=O)(=O)c2ccc(/C=C/c3ccccc3)cc2O[C@H]1CN(C)C(=O)NC1CCCCC1	/	3.9	9.1	i	/
COc1ccc(NC(=O)C2Cc3c(-c4ccc5c(c4)OCO5)ccnc3O2)cc1 (stereo not drawn)	/	/	/	+	/
c1cc(-c2cc3nc(NCC4CC4)ccn3n2)ccc1OCCN1CCOCC1	/	/	/	i	/
O=C(O)COc1ccc(/C=C/c2ccc3cccc([N+](=O)[O-])c3n2)cc1	-31.1	19.5	-2.0	i	6.8
NNc1nc2c(F)cccc2s1	10.7	22.7	-2.3	i	2.2
O=C(CN1C(=O)NC2(CCCC2)C1=O)Nc1cc(Cl)ccc1N1CCOCC1	-4.7	0.2	1.4	i	9.2
C[C@@H]1CN([C@H](C)CO)C(=O)CCCn2cc(nn2)CO[C@H]1CN(C)S(=O)(=O)c1ccccc1F	/	/	/	i	/
